We go through 69 compounds from ChEMBL document CHEMBL4513216, “Probing the Open Global Health Chemical Diversity Library for Multistage-Active Starting Points for Next-Generation Antimalarials” (ACS Infect Dis, 2020).

Each structure is given as a SMILES string. About 8,600 (12%) of roughly 69,000 compounds showed an effect of 50% or more. For the sample, strong results were picked, then their nearest neighbours and some compounds at random.

This test relates to Plasmodium berghei. Description: Screen against P. berghei liver stage (PbLuc), transformed with Luciferase, at 10uM. It counts as functional, HepG2. Conditions: tested at 10 uM.
With `Cc1cc(N(Cc2ccon2)S(C)(=O)=O)ccc1Br`, the INHIBITION worked out at -22.6%.

Regarding `CCc1nc(CN(C)C2CCN(CCc3ccncc3)C2)no1` (centres undefined), the INHIBITION came out at -12.2%.

Turning to `Nc1nccnc1C1CN(Cc2ccc(OCC(=O)O)cc2)CCO1` (centres undefined), the INHIBITION came to -22.5%.

For the compound `CC(C)CC1SCC(=O)Nc2c1cnn2-c1ccc(F)cc1` (centres undefined), the INHIBITION turned out to be 28.4%.

As for `c1cc(CCNc2ncc(-c3cnccn3)c(C3CC3)n2)ccn1`, the INHIBITION is listed as 28.5%.

In the case of `COCCN1C(=O)CCC12CCC(NCc1cccnc1OC)CC2` (centres undefined), the INHIBITION was 34.6%.

`COC(=O)c1cccc(S(=O)(=O)NC(=O)COC2CCCCC2)c1`: the INHIBITION stood at 38.8%.

Turning to `CNc1ccnc(N2C[C@H]3CC[C@@H](C2)N(CCOC)C3=O)n1`, the INHIBITION was -144%.

As to `COCCCNC(=O)Nc1ccc(F)c(C(N)=O)c1`, the INHIBITION was determined as -23.9%.

Consider `CN(C)CCCNC(=O)c1ccccc1NC(=O)c1cc(Cl)ccc1Cl`, for which the INHIBITION is 27.6%.

As for `CC[C@@H](Cn1ncc2ccccc2c1=O)NC(=O)c1cnccn1`, the INHIBITION is recorded as -3.94%.

For `CC(C)(CN1CCC2(CCNCC2)CC1)N1CCOCC1`, the INHIBITION was determined as -22.1%.

On to `CC1CN(CC(=O)NC(C2CC2)C2CC2)CCN1Cc1nccn1C` (centres undefined), for which the INHIBITION is -43.05%.

In the case of `Cc1cccc(OCCC(=O)N2CCCN(C(N)=O)CC2)c1C`, the INHIBITION was 15.5%.

For `Cc1ccc(-c2noc(CN3CC(n4cc(C)cn4)C3)n2)cc1`, the INHIBITION is 90.9%.

Take `CCN1CCCC1CNCc1cc2ccccc2[nH]c1=O` (centres undefined): the INHIBITION was -61.5%.

Take `O=C(NCCC1CC1)NCc1cccc(-n2ccnc2)c1`: the INHIBITION is 21.6%.

`CC(C)NC(=O)c1nnn(-c2ccc(F)cc2)c1C1CC1`: the INHIBITION turned out to be -38.2%.

On to `c1csc(CN2CCCn3nnc(COCC4CC4)c3C2)n1`, for which the INHIBITION was 15.8%.

Turning to `CN(Cc1ccccc1)S(=O)(=O)N1C[C@@H](C(=O)O)[C@H](C2CC2)C1`, the INHIBITION is 61.8%.

`COC(=O)N1CCC(Oc2ccc(C(=O)NCCN(C)C)cc2Cl)CC1`: the INHIBITION is given as -56.4%.

As for `CCN(CC)CCNC(=O)c1cnc(C(C)(C)C)s1`, the INHIBITION is 4.88%.

On to `Cc1cc(CC(C)Nc2nc(-c3cccnc3)nc3c2CNC3)[nH]n1` (centres undefined), for which the INHIBITION came out at 47.4%.

Take `CN(CCc1ccccn1)C(=O)c1cn(CCN2CCNCC2)nn1`: the INHIBITION was -60.7%.

For the compound `OCCC1CN(c2ncnc3[nH]cnc23)CCN1Cc1cccs1` (centres undefined), the INHIBITION was 53.7%.

Turning to `CC(C)C[C@H](N)COc1cccc(F)c1Oc1ccc(Cl)cc1`, the INHIBITION was 87.9%.

Take `Cc1nc(CN2CCCCC2CCc2cccs2)co1` (centres undefined): the INHIBITION is 24.9%.

For the compound `COc1ccc(C[C@H]2CN(C3CCOCC3)CC[C@H]2OCC2CC2)cc1`, the INHIBITION was -24.5%.

Take `CC(C)NC(=O)N1CCN(CC2CC2)CC2(CC(=O)N(C)C2)C1` (centres undefined): the INHIBITION is recorded as 79.5%.

As to `Cc1cc(CNc2ccc(-c3nc(C4CC4)no3)cn2)no1`, the INHIBITION is given as -28.3%.

Turning to `Cc1ccsc1CN(C)c1nc2c(cnn2C(C)(C)C)c(=O)[nH]1`, the INHIBITION was 70.7%.

For the compound `O=C1N(Cc2ccc(F)c(F)c2)CCCC1(O)CNCc1cccnc1` (centres undefined), the INHIBITION is reported as 60.9%.

Regarding `CC(C)Oc1cccc(CN(C)C(=O)Cc2ccon2)c1`, the INHIBITION was found to be -24.6%.

For the compound `Nc1nc(Cn2ccnc2-c2cc(CN3CCCC3)cs2)cs1`, the INHIBITION is 42.1%.

For the compound `O=C(NCC1CC1)C1CN(C(=O)Nc2ccccc2)CC12CCOCC2` (centres undefined), the INHIBITION is reported as 19.4%.

As to `Cc1cc(C)n(-c2ccc(CNCc3ccc(F)c(F)c3)cn2)n1`, the INHIBITION is listed as 13.05%.

On to `Cc1nc(N2CCCC2)nc2c1CCN(Cc1ccsc1)CC2`, for which the INHIBITION came out at 4.1%.

Take `Cc1nc(C)n(CC2CCCN(CCC(=O)NC3CCCCC3)C2)n1` (centres undefined): the INHIBITION is -4.16%.

Regarding `CC(=O)N1CCN([C@@H]2CC[C@@H](NC(=O)c3cc(C)cs3)[C@H]2O)CC1`, the INHIBITION is on record as 33.7%.

As to `CC(C)=CCN1CCN(C(=O)c2cc(C(C)C)on2)[C@H]2CS(=O)(=O)C[C@H]21`, the INHIBITION was 17.7%.

In the case of `O[C@@H]1CN(CC2=Cc3cc(Cl)ccc3OC2)CC[C@H]1N1CCCCCC1`, the INHIBITION is listed as 31.9%.

`COc1cc(C)ccc1OCCC(=O)N1CCC(C(N)=O)C1` (centres undefined): the INHIBITION is listed as -24.9%.

With `CS(=O)(=O)N[C@@H]1CCN(Cc2cccs2)[C@H]1Cc1cccnc1`, the INHIBITION was -21.4%.

Regarding `O=C(Nc1cc(Cl)ccc1N1CCCCC1)c1ccccn1`, the INHIBITION was found to be 56.3%.

As to `COc1ccc(OC)c(CN(Cc2ccco2)Cc2[nH]cnc2C)c1`, the INHIBITION is on record as 26.1%.

With `CN(C)C(=O)C1CCN(Cn2nc(-c3ccc(F)cc3)oc2=O)CC1`, the INHIBITION is given as 34.7%.

As for `CC(C)c1ccc(CNC(C)c2ccc(S(C)(=O)=O)cc2)cc1` (centres undefined), the INHIBITION stood at 6.39%.

Take `Cc1cnn(CC2CCCN2Cc2nnc(C3CC3)o2)c1` (centres undefined): the INHIBITION is 2.3%.

Regarding `N#Cc1cc(Br)ccc1NC1CCN(CC(N)=O)CC1`, the INHIBITION worked out at 45.4%.

In the case of `COC(=O)CN1CCCN(C(=O)CCOc2cccc(C)c2C)CC1`, the INHIBITION is on record as 29.7%.

On to `CC(=O)Nc1nc(C2CCN(C(=O)Cc3ccccc3)CC2)cs1`, for which the INHIBITION came to 0.301%.

Take `Cc1nn(C)c2c(NCCCn3cccn3)nc(C(C)C)nc12`: the INHIBITION is reported as 62.3%.

Consider `CN(C)CCNc1ncccc1CNC(=O)Nc1cc(F)cc(F)c1`, for which the INHIBITION came out at 55.6%.

Regarding `Oc1cccc2ccc(CN3CCC4(CCNCC4)C3)nc12`, the INHIBITION was determined as 15.9%.

Turning to `O=S(=O)(CCN1CCCCC1Cn1cncn1)c1ccccc1` (centres undefined), the INHIBITION was -8.11%.

As for `CCCc1cc(C(=O)N(C)Cc2ccc(OC)c3ncccc23)n(C)n1`, the INHIBITION was found to be 67.9%.

For the compound `CO[C@@H]1CCN(Cc2nccs2)C[C@@H]1Cc1cccc(C)c1`, the INHIBITION stood at 54.4%.

As to `Cc1cc(C)n(CC(C)CNC(=O)NCc2csc(C)n2)n1` (centres undefined), the INHIBITION worked out at 35.4%.

With `CN1CC(=O)N(C2CCNCC2)Cc2c(NC3CCC3)ncnc21`, the INHIBITION is recorded as -13%.

As to `Cc1cnc(N2C[C@@H]3CN(Cc4ccco4)CCC[C@]3(C(=O)O)C2)nc1`, the INHIBITION is recorded as 15.3%.

Take `COCCN1C(=O)[C@]2(CC[C@@H]3CN(C(=O)NCC(C)C)C[C@@H]32)N=C1C`: the INHIBITION came out at 18.1%.

For `Cc1nc2cc(O)nn2c(C)c1CCC(=O)NCCc1ccccc1`, the INHIBITION is 22.3%.

Take `Cc1ncc(CN2CCOC(c3ccc(-c4cc[nH]n4)cn3)C2)s1` (centres undefined): the INHIBITION was found to be 19.6%.

With `CS(=O)(=O)N[C@H]1CCO[C@]2(CCN(CC3CCOCC3)C2)C1`, the INHIBITION is -44.4%.

As for `c1ccc(-c2cnn3cc(CN4CCC5(CCO5)CC4)cnc23)cc1`, the INHIBITION turned out to be 87.4%.

Consider `O=C(O)CCC(=O)N1CCN(CC2CC2)c2ncccc2C1`, for which the INHIBITION amounted to 82%.

For the compound `CC(C)(C)C(=O)N1CCCC1c1nccnc1Cl` (centres undefined), the INHIBITION worked out at -7.66%.

On to `Cc1n[nH]c(SCC(=O)N[C@@H](C)C(N)=O)n1`, for which the INHIBITION was 4.41%.

Take `COc1ccc(CCC(=O)N2CCN(c3nc(C)ns3)CC2)cc1`: the INHIBITION is reported as 6.7%.
